About 83,000 compounds went through this panel and 20% of them were active in at least one assay; those are over-represented in the sample as a whole.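 Step 1: grow cells in 96-well plates. Step 2: add test compound at a single concentration. Step 3: incubate 48 h. Step 4: record percent growth.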 Activity calls are given as the source filed them. How the source made its calls: active means growth percent below 10; inactive means the rest.
Assays:
Assay in all cases: NCI-60 one-dose screen, 48 h (100 = growth as untreated, 0 = no growth, -100 = all killed)
NCI-H226 lung = details: 10 µM unless noted
NCI-H322M lung = details: 10 µM unless noted
HOP-62 NSCLC = details: 10 µM unless noted
NCI-H460 lung = details: 10 µM unless noted
A549/ATCC NSCLC = details: 10 µM unless noted
786-0 renal = details: 10 µM unless noted
COLO 205 colon = details: 10 µM unless noted
DU-145 prostate = details: 10 µM unless noted
K-562 leukemia = details: 10 µM unless noted
MALME-3M melanoma = details: 10 µM unless noted
MDA-MB-231 breast = details: 10 µM unless noted
RXF 393 renal = details: 10 µM unless noted
SF-268 CNS = details: 10 µM unless noted
SF-539 CNS = details: 10 µM unless noted
UACC-257 melanoma = details: 10 µM unless noted
M14 melanoma = details: 10 µM unless noted
HOP-92 NSCLC = details: 10 µM
NCI-H522 lung = details: 10 µM
SF-295 CNS = details: 10 µM unless noted

Measured: growth

NC(CSC(c1ccccc1)(c1ccccc1)c1ccccc1)C(=O)NCC(=O)O (configuration not stated)
inactive: NCI-H226 lung 99.6% | NCI-H322M lung 47.9% | HOP-62 NSCLC 80% | NCI-H460 lung 95.2% | A549/ATCC NSCLC 86.8% | 786-0 renal 71.3% | COLO 205 colon 16.6% | DU-145 prostate 111% | K-562 leukemia 54.2% | MALME-3M melanoma 52.9% | MDA-MB-231 breast 61.2% | RXF 393 renal 22.6% | SF-268 CNS 67.3% | SF-539 CNS 21.3% | UACC-257 melanoma 54.9% | M14 melanoma 44.6%

COc1cc(Cn2ccc3c2-c2oncc2CC3)cc(OC)c1
active: NCI-H460 lung 7.4%
inactive: NCI-H226 lung 67.4% | NCI-H322M lung 33.2% | HOP-92 NSCLC 57.5% | NCI-H522 lung 29.3% | A549/ATCC NSCLC 36% | 786-0 renal 50.9% | COLO 205 colon 26.1% | DU-145 prostate 43.7% | K-562 leukemia 24.9% | MDA-MB-231 breast 44.1% | RXF 393 renal 54.6% | SF-268 CNS 50% | SF-295 CNS 24.2% | SF-539 CNS 19.6% | UACC-257 melanoma 53.4%

CC(=O)N1N=C(c2ccc(Cl)cc2)CC1c1cn(-c2ccccc2)nc1-c1ccc([N+](=O)[O-])cc1 (configuration not stated)
inactive: NCI-H226 lung 93.6% | NCI-H322M lung 83.1% | NCI-H460 lung 101% | HOP-92 NSCLC 117% | NCI-H522 lung 103% | A549/ATCC NSCLC 108% | 786-0 renal 104% | COLO 205 colon 93.9% | DU-145 prostate 116% | K-562 leukemia 118% | MALME-3M melanoma 92% | MDA-MB-231 breast 104% | RXF 393 renal 135% | SF-268 CNS 102% | SF-295 CNS 104% | SF-539 CNS 93.6% | UACC-257 melanoma 106%

COc1nc(OC)nc(-c2cc(-c3cc(OC)c(OC)c(OC)c3)no2)n1
inactive: NCI-H226 lung 92.8% | NCI-H322M lung 115% | NCI-H460 lung 101% | HOP-92 NSCLC 95.4% | NCI-H522 lung 95.7% | A549/ATCC NSCLC 88.8% | 786-0 renal 93.9% | DU-145 prostate 105% | K-562 leukemia 95.1% | MALME-3M melanoma 110% | MDA-MB-231 breast 90.5% | RXF 393 renal 94.8% | SF-268 CNS 100% | SF-295 CNS 104% | SF-539 CNS 112% | UACC-257 melanoma 99.6% | M14 melanoma 111%

COc1ccc(C(=O)c2no[n+]([O-])c2C(=O)c2ccc(OC)cc2)cc1
inactive: NCI-H226 lung 41.7% | NCI-H322M lung 83.8% | NCI-H460 lung 89.8% | A549/ATCC NSCLC 94.8% | DU-145 prostate 81.1% | MDA-MB-231 breast 57.4% | SF-295 CNS 92.8% | SF-539 CNS 89.3% | UACC-257 melanoma 13.4%
active: HOP-92 NSCLC -73.5% | NCI-H522 lung -88.3% | 786-0 renal -98.7% | COLO 205 colon -85.7% | K-562 leukemia -100% | MALME-3M melanoma -69.5% | SF-268 CNS -38.5%

NC(=O)c1c(Nc2ccccc2)nn2cc(-c3nc4ccccc4s3)c(N)nc12
inactive: NCI-H226 lung 85.5% | NCI-H322M lung 103% | NCI-H460 lung 98.6% | HOP-92 NSCLC 93.2% | NCI-H522 lung 91.4% | A549/ATCC NSCLC 105% | 786-0 renal 109% | COLO 205 colon 106% | DU-145 prostate 107% | K-562 leukemia 93.1% | MALME-3M melanoma 96% | MDA-MB-231 breast 84.7% | RXF 393 renal 102% | SF-268 CNS 95.6% | SF-295 CNS 98.7% | SF-539 CNS 95.3% | UACC-257 melanoma 118% | M14 melanoma 93.5%

Ic1ccc(SSc2ccc(I)cc2)cc1
inactive: NCI-H226 lung 90.6% | NCI-H322M lung 100% | HOP-62 NSCLC 108% | HOP-92 NSCLC 90.7% | NCI-H522 lung 86.7% | A549/ATCC NSCLC 74.1% | 786-0 renal 92.6% | COLO 205 colon 124% | DU-145 prostate 103% | K-562 leukemia 95.5% | MALME-3M melanoma 114% | MDA-MB-231 breast 87.8% | RXF 393 renal 99.7% | SF-268 CNS 59.2% | SF-295 CNS 77.5% | SF-539 CNS 86.1% | UACC-257 melanoma 88.1% | M14 melanoma 104%

O=C(CN1C(=O)NC(c2ccccc2)(c2ccccc2)C1=O)c1ccc(N2CCCC2)cc1
inactive: NCI-H226 lung 90.7% | NCI-H322M lung 97.4% | NCI-H460 lung 103% | HOP-92 NSCLC 73.8% | NCI-H522 lung 64.5% | A549/ATCC NSCLC 77.2% | 786-0 renal 99.6% | COLO 205 colon 103% | DU-145 prostate 107% | K-562 leukemia 29.5% | MALME-3M melanoma 72.1% | MDA-MB-231 breast 113% | RXF 393 renal 81% | SF-268 CNS 97.8% | SF-295 CNS 72.1% | SF-539 CNS 100% | UACC-257 melanoma 85.8% | M14 melanoma 52.9%

CC(=O)NCCN
inactive: NCI-H226 lung 97.5% | NCI-H322M lung 108% | HOP-62 NSCLC 108% | NCI-H460 lung 109% | A549/ATCC NSCLC 96.6% | 786-0 renal 98.3% | COLO 205 colon 106% | DU-145 prostate 116% | K-562 leukemia 101% | MALME-3M melanoma 100% | MDA-MB-231 breast 101% | RXF 393 renal 90.1% | SF-268 CNS 108% | SF-295 CNS 101% | SF-539 CNS 94.9% | UACC-257 melanoma 86.9% | M14 melanoma 108%

CCCCCCCCCCCCCCCCNC(=O)Nc1ccc(C)c(NC(=O)NCCCCCCCCCCCCCCCC)c1
inactive: NCI-H226 lung 98.9% | NCI-H322M lung 108% | HOP-62 NSCLC 98% | NCI-H460 lung 103% | A549/ATCC NSCLC 104% | 786-0 renal 118% | COLO 205 colon 116% | DU-145 prostate 112% | K-562 leukemia 105% | MALME-3M melanoma 89.8% | MDA-MB-231 breast 89.9% | RXF 393 renal 108% | SF-268 CNS 114% | SF-295 CNS 114% | SF-539 CNS 110% | UACC-257 melanoma 105% | M14 melanoma 108%

N=C(N)N=Nc1ccc(NN=C(N)N)c2ccccc12
inactive: NCI-H226 lung 117% | NCI-H322M lung 97% | NCI-H460 lung 108% | HOP-92 NSCLC 93.7% | NCI-H522 lung 87.1% | A549/ATCC NSCLC 97.8% | 786-0 renal 95.3% | COLO 205 colon 111% | DU-145 prostate 113% | K-562 leukemia 103% | MALME-3M melanoma 146% | MDA-MB-231 breast 101% | RXF 393 renal 142% | SF-295 CNS 106% | UACC-257 melanoma 105% | M14 melanoma 75.9%

O=P(OCCCl)(OCCCl)C(O)c1ccccc1Cl (configuration not stated)
inactive: NCI-H226 lung 100% | NCI-H322M lung 97% | NCI-H460 lung 115% | A549/ATCC NSCLC 111% | 786-0 renal 110% | COLO 205 colon 101% | DU-145 prostate 112% | K-562 leukemia 96.6% | MALME-3M melanoma 96.7% | MDA-MB-231 breast 108% | RXF 393 renal 125% | SF-268 CNS 103% | SF-295 CNS 102% | SF-539 CNS 98.1% | UACC-257 melanoma 137% | M14 melanoma 105%

COc1ccc(C(=O)N2N=C(c3ccc(Br)cc3)CC2c2cn(-c3ccccc3)nc2-c2ccccc2)cc1 (configuration not stated)
inactive: NCI-H226 lung 88.9% | NCI-H322M lung 78% | HOP-62 NSCLC 22.6% | NCI-H460 lung 41.8% | A549/ATCC NSCLC 22.8% | 786-0 renal 74% | COLO 205 colon 26.2% | DU-145 prostate 47.2% | K-562 leukemia 43.4% | MALME-3M melanoma 73.1% | MDA-MB-231 breast 61.3% | RXF 393 renal 82.4% | SF-268 CNS 71.9% | SF-295 CNS 70.9% | SF-539 CNS 92.4% | UACC-257 melanoma 79.6% | M14 melanoma 39.1%

C/C(=N\Nc1ccc(Cl)cn1)c1ccccn1
active: NCI-H226 lung -8.37% | NCI-H322M lung 9.31% | NCI-H460 lung 0.782% | NCI-H522 lung 6.6% | A549/ATCC NSCLC 6.73% | 786-0 renal 8.74% | COLO 205 colon 9.59% | K-562 leukemia 5.63% | MALME-3M melanoma 2.78% | SF-295 CNS -1.75% | SF-539 CNS -14% | UACC-257 melanoma -11.4% | M14 melanoma 2.33%
inactive: HOP-92 NSCLC 29% | DU-145 prostate 18.2% | MDA-MB-231 breast 31% | RXF 393 renal 19.4% | SF-268 CNS 11.9%

CCOC(=O)c1ccc2n1CCCc1cnc(NC(C)=O)nc1-2
inactive: NCI-H226 lung 82.4% | NCI-H322M lung 110% | NCI-H460 lung 112% | HOP-92 NSCLC 82.2% | NCI-H522 lung 97% | A549/ATCC NSCLC 109% | 786-0 renal 99.4% | COLO 205 colon 122% | DU-145 prostate 111% | K-562 leukemia 102% | MALME-3M melanoma 110% | MDA-MB-231 breast 106% | RXF 393 renal 96.6% | SF-268 CNS 96.2% | SF-295 CNS 100% | SF-539 CNS 95.1% | UACC-257 melanoma 115% | M14 melanoma 99.9%

Cc1ccc(S(=O)(=O)N/N=C2\CC3CCC2C3)cc1 (configuration not stated)
inactive: NCI-H226 lung 96.8% | NCI-H322M lung 99.3% | NCI-H460 lung 107% | HOP-92 NSCLC 87.2% | NCI-H522 lung 96.7% | A549/ATCC NSCLC 105% | 786-0 renal 100% | COLO 205 colon 113% | DU-145 prostate 114% | K-562 leukemia 103% | MALME-3M melanoma 102% | MDA-MB-231 breast 111% | RXF 393 renal 112% | SF-268 CNS 113% | SF-295 CNS 86.6% | SF-539 CNS 97.6% | UACC-257 melanoma 114%

O=C(/C=C\c1ccccc1Cl)c1ccccc1
inactive: NCI-H226 lung 86.2% | NCI-H322M lung 104% | NCI-H460 lung 95.4% | HOP-92 NSCLC 112% | NCI-H522 lung 100% | 786-0 renal 93.9% | COLO 205 colon 120% | DU-145 prostate 101% | K-562 leukemia 102% | MALME-3M melanoma 98.9% | MDA-MB-231 breast 91.7% | RXF 393 renal 89.7% | SF-268 CNS 93.4% | SF-295 CNS 75.2% | SF-539 CNS 103% | UACC-257 melanoma 119% | M14 melanoma 101%

CCOC(=O)CCCCCCCCC(=O)OCC
inactive: NCI-H226 lung 103% | NCI-H322M lung 97.6% | NCI-H460 lung 108% | HOP-92 NSCLC 98.6% | NCI-H522 lung 105% | A549/ATCC NSCLC 107% | 786-0 renal 106% | COLO 205 colon 108% | DU-145 prostate 108% | K-562 leukemia 101% | MALME-3M melanoma 94.4% | MDA-MB-231 breast 111% | RXF 393 renal 112% | SF-268 CNS 97.3% | SF-295 CNS 103% | SF-539 CNS 112% | UACC-257 melanoma 101% | M14 melanoma 114%

Source: PubChem BioAssay (NCI)
